# Results published in PubChem BioAssay.
# The source made the active and inactive calls.
# Legend:
# Albumin (Bos taurus) = Albumin (Bos taurus) (UniProt P02769); test: bovine serum albumin binders on microarray, profiling panel, artefact control for SMM control protein annotation, biochemical, small-molecule microarray, Alexa647 label, 635/667 nm fluorescence (AID 1118); settings: BSA-A647 binding, fluorescence 635 nm, higher = more signal;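 note: score merges 667 nm emission intensity and signal-to-noise per printed compound spot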
# [1] = small-molecule microarray binders of probe aXIP, primary screen, biochemical, NeuroSMM set, 635/667 nm fluorescence (AID 1119); settings: higher = more signal, called active from +8 up or from −8 down;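 note: probe is the protein aXip251-270 applied at 1 µg/mL to compound-printed slides; binding of probe to printed compounds measured as 667 nm fluorescence plus signal to noise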
# [2] = small-molecule binders of probe aNOTCH3, primary screen, biochemical, small-molecule microarray, 635/667 nm fluorescence (AID 1120); settings: higher = more signal;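 note: probe is a biotin-tagged antibody raised against NOTCH3 rather than NOTCH3 protein; score merges spot fluorescence near 667 nm with spot signal to noise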
# [3] = small-molecule binders of probe aNOTCH2, primary screen, biochemical, small-molecule microarray, 635/667 nm fluorescence (AID 1121); settings: higher = more signal;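 note: score merges feature fluorescence read at 667 nm with its signal to noise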
# [4] = target: Carbonic anhydrase 2 (Homo sapiens) (UniProt P00918); test: CAII small-molecule binders, profiling panel, biochemical, small-molecule microarray, Alexa647-labelled CAII (AID 1122); settings: CAII-A647 binding fluorescence, higher = more signal
# [5] = COS7 lysate on small-molecule microarray, probe aHis, 635 nm (AID 1123); settings: COS7 cell lysate, fluorescence, higher = more signal;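 note: z-score combines 667nm fluorescence intensity with signal-to-noise per printed compound spot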
# [6] = compound binding in COS7 lysate, probe aLAP1, primary screen, cell lysate, small-molecule microarray (AID 1124); settings: probe aLAP1, fluorescence, higher = more signal;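 note: lysate comes from COS7 cells expressing LAP1 and is applied at 0.3 µg/mL; score merges spot fluorescence near 667 nm with signal-to-noise over triplicate slides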
# Sam68 (KHDRBS1) = test: Sam68 small-molecule binders, primary screen, biochemical, small-molecule microarray, 635 nm fluorescence (AID 1125); settings: small-molecule microarray binding, higher = more signal;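 note: score merges 667 nm channel intensity with signal to noise over triplicate slides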
# [7] = tested on: Chordin-like protein 2 (CHRDL2); test: CHRDL2 small-molecule binders, primary screen, biochemical, small-molecule microarray, 635 nm fluorescence (AID 1126); settings: small-molecule microarray binding, fluorescence 635 nm; higher = more signal;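 note: printed compound slides probed with Chrdl2 protein at 4 µg/mL for 1 h at 4 C; score merges 667 nm emission intensity with signal to noise over three replicate slides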
# [8] = target: Concanavalin-A (Canavalia ensiformis) (UniProt P02866); test: ConA small-molecule binders, primary screen, artefact control for SMM control protein annotation, biochemical, small-molecule microarray, Alexa647 label, 635 nm (AID 1127); settings: ConA-A647 binding fluorescence, higher = more signal;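 note: z combines 667 nm emission intensity with signal-to-noise across three replicate slides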
# [9] = anti-His antibody binders, primary screen, artefact control for SMM control protein annotation, biochemical, small-molecule microarray, 635 nm fluorescence (AID 1128); settings: anti-His Alexa647 antibody binding, higher = more signal;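 note: score merges feature fluorescence with signal-to-noise for each printed compound spot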
# [10] = tested on: Human papillomavirus type 1a E7 protein (residues 1-88); test: HPV1a E7 small-molecule binders, primary screen, biochemical, small-molecule microarray, residues 1-88, 635 nm (AID 1129); settings: small-molecule microarray binding, fluorescence 635 nm; higher = more signal
# [11] = target: Focal adhesion kinase 1 (Homo sapiens) (UniProt Q05397); test: small-molecule microarray binders of FAK, primary screen, biochemical, 635/667 nm fluorescence, BSA, DTT (AID 1130); settings: PTK2 binding, 635 nm fluorescence, higher = more signal;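 note: composite of spot emission at 667 nm and signal to noise over triplicate slides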
# [12] = tested on: Fibrinogen (Alexa647-labelled); test: fibrinogen binders on compound microarrays, profiling panel, artefact control for SMM control-protein annotation, biochemical, small-molecule microarray, 635/667 nm fluorescence (AID 1131); settings: fibrinogen-A647 binding fluorescence, higher = more signal;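 note: z-score merges 667 nm fluorescence with per-spot signal-to-noise over triplicate slides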
# [13] = target: Follistatin (Homo sapiens) (UniProt P19883); test: follistatin binders on small-molecule microarrays, primary screen, biochemical, small-molecule microarray, 635/667 nm fluorescence (AID 1132); settings: FST binding, 635 nm fluorescence, higher = more signal
# [14] = target: Fibroblast growth factor 2 (Homo sapiens) (UniProt P09038); test: FGF2 binders on small-molecule microarrays, primary screen, biochemical, small-molecule microarray, 635/667 nm fluorescence (AID 1133); settings: small-molecule microarray binding, FGF2, fluorescence 635/667; higher = more signal
# [15] = mitochondrial membrane potential change in A549 cells, profiling panel, cell-based, JC-1 fluorescence, basal, 24 h, 100 nL (AID 1138); settings: higher = more signal;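 note: A549 lung adenocarcinoma cells under basal conditions with no added stimulus; test concentration not given here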
# Lefty1 = Lefty1 binders on small-molecule microarrays, primary screen, biochemical, small-molecule microarray, 635/667 nm fluorescence (AID 1139); settings: small-molecule microarray binding, fluorescence 635/667; higher = more signal
# [16] = tested on: wheat germ agglutinin (Triticum aestivum), Alexa647-labelled; test: wheat germ agglutinin binders on compound microarrays, profiling panel, artefact control for SMM control-protein annotation, biochemical, small-molecule microarray, 635/667 nm fluorescence (AID 1140); settings: WGA-A647 binding, 635 nm fluorescence, higher = more signal;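 note: score merges 667 nm feature emission with signal to noise over triplicate slides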
# [17] = target: Luciferin 4-monooxygenase (Photinus pyralis) (UniProt P08659); test: firefly luciferase enzyme inhibitors, primary screen, biochemical, luminescence, purified enzyme, 2006 set (AID 1141); settings: SteadyGlo luminescence, 30 min, higher = more signal, called active from +8 up or from −8 down;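 note: cell-free assay with purified firefly luciferase at 100 ng per well in PBS; test concentration not given here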
# Chain of Luciferin 4-monooxygenase (Photinus pyralis) (P08659 whole entry, looked up): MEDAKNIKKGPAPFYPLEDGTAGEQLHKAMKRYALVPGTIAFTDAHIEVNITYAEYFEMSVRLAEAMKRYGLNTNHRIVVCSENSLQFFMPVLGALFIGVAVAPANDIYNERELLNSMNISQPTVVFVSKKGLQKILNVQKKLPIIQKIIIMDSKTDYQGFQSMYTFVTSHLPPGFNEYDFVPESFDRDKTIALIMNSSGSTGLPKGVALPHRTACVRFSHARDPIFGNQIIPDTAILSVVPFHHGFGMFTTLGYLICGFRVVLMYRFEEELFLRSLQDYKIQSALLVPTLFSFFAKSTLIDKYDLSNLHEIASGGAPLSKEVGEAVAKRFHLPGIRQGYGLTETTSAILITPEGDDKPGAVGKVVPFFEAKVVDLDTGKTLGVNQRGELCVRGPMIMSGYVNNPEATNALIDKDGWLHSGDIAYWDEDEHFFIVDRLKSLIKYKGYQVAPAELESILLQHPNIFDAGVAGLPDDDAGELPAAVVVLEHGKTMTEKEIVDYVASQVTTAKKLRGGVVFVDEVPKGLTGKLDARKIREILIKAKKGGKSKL
# Chain of Focal adhesion kinase 1 (Homo sapiens) (Q05397 whole entry, looked up): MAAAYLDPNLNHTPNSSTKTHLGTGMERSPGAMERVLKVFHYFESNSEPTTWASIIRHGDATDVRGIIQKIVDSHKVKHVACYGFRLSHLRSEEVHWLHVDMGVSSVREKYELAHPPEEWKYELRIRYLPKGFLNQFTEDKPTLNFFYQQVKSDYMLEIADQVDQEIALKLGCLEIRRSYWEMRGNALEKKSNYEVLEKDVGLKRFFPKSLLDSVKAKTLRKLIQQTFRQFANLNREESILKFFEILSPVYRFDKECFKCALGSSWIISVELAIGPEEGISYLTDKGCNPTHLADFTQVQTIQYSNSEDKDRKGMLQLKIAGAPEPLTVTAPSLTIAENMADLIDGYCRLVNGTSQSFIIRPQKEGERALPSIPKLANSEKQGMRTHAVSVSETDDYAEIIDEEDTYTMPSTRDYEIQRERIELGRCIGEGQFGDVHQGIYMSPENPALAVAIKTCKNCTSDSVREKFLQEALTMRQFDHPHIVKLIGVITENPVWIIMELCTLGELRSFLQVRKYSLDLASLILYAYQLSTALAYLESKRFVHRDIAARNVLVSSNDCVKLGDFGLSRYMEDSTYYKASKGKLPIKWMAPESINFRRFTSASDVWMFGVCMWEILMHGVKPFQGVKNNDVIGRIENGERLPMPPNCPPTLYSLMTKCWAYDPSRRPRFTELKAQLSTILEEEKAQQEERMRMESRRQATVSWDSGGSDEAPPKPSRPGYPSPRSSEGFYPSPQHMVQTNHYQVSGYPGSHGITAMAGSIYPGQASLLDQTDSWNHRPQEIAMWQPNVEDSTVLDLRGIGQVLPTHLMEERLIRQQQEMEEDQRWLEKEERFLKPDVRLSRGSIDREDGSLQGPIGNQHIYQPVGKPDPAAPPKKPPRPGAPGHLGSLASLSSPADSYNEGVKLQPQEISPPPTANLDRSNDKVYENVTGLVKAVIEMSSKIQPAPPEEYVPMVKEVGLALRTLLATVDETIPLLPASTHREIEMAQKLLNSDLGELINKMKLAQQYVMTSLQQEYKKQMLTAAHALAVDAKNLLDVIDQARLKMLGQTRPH
# Chain of Albumin (Bos taurus) (P02769 whole entry, looked up): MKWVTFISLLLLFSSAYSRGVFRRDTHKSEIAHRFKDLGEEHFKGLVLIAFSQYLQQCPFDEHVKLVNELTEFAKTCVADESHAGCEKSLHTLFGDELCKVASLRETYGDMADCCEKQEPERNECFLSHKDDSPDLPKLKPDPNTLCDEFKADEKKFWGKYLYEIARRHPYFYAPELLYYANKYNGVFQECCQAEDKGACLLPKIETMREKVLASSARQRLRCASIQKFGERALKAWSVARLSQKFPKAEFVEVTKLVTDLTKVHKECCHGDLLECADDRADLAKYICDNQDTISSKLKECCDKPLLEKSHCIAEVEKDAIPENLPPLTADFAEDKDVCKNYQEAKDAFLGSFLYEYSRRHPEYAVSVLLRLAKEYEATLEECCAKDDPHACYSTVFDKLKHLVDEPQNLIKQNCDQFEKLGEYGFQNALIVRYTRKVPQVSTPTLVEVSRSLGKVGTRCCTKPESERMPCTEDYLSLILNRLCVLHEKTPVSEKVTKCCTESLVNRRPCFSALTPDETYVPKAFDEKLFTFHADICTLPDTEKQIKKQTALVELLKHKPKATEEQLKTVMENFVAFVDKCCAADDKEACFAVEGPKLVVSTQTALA
# Chain of Concanavalin-A (Canavalia ensiformis) (P02866 whole entry, looked up): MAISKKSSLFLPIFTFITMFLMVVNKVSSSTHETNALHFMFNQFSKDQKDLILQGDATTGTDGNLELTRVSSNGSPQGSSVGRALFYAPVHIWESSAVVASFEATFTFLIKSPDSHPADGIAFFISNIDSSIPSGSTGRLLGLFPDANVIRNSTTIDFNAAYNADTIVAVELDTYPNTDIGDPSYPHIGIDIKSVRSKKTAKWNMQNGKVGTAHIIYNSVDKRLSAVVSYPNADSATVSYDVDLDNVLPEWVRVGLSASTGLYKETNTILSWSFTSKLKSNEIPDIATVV
# Chain of Follistatin (Homo sapiens) (P19883 whole entry, looked up): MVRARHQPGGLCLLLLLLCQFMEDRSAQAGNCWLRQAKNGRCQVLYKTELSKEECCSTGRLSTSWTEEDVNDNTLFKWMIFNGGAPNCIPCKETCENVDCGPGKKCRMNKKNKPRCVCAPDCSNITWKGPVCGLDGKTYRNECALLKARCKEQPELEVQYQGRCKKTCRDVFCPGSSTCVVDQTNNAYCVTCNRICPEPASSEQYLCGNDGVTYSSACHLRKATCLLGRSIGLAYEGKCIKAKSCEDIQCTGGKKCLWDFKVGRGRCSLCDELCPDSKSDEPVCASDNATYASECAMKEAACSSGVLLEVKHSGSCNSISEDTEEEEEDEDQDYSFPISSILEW
# Chain of Fibroblast growth factor 2 (Homo sapiens) (P09038 whole entry, looked up): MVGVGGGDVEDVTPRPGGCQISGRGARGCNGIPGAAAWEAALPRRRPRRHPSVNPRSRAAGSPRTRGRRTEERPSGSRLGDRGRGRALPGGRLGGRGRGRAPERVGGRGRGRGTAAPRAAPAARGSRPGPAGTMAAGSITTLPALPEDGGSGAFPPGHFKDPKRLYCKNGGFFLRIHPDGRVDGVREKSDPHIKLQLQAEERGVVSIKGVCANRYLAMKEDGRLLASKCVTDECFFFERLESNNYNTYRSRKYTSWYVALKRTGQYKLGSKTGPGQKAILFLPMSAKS
Compound,composite z-score (Albumin (Bos taurus)),composite Z-score [1],composite z-score [2],composite z-score [3],composite z-score [4],composite z-score [5],composite z-score [6],composite z-score (Sam68 (KHDRBS1)),composite z-score [7],composite z-score [8],composite z-score [9],composite z-score [10],composite z-score [11],composite z-score [12],composite z-score [13],composite z-score [14],z-score [15],composite z-score (Lefty1),composite z-score [16],z-score [17]
O=C1O[C@@H](c2ccccc2)[C@@H](c2ccccc2)N2[C@@H](c3ccc(OCCO)cc3)[C@]3(C(=O)Nc4ccc(C#CC5=CCCCC5)cc43)[C@@H](C(=O)Nc3nc4ccccc4s3)[C@H]12,-0.01,0.159 (inactive),0.674,-0.42,0.303,1.14,-0.142,1.28,0.163,1.07,0.22,0.525,-0.0302,0.99,0.593,1.25,-2.31,0.547,0.453,-2.64 (inactive)
CCN1C(=O)C2CC(=O)C3C(CN(S(=O)(=O)c4ccc(C)cc4)C3c3ccc(C)cc3)C2C1=O (stereo not given),0.449,0.37 (inactive),0.0282,-0.108,0.75,2.05,1.11,0.768,-0.99,0.99,1.98,1.18,1.09,-0.38,-0.238,-0.315,0.0148,-0.573,-0.0147,0.12 (inactive)
C[C@]1(C(=O)NCC(F)(F)F)c2ccccc2C(=O)N(Cc2cc(C(F)(F)F)cc(C(F)(F)F)c2)[C@H]1c1ccc(CO)cc1,0.154,0.196 (inactive),-0.154,-0.0226,0.306,1.11,0.108,0.1,-0.404,-0.522,0.0266,0.416,0.0715,0.412,-0.0478,0.292,1.23,-0.541,-0.174,-1.17 (inactive)
CO[C@H]1O[C@H](CO)[C@@H](OC(=O)Nc2cccc(F)c2)[C@H](OC(=O)Nc2ccc3c(c2)OCO3)[C@@H]1OC(=O)Nc1ccc2c(c1)OCO2,0.364,0.942 (inactive),0.15,-0.0247,0.753,1.64,0.678,1.32,0.149,0.708,2.61,1.29,0.243,0.973,1.25,0.217,-0.307,0.278,0.654,-4.46 (inactive)
C=CCN1C(=O)[C@@]2(O[C@@H](CCO)[C@H]([Si](C)(C)c3ccc(OC)cc3)[C@H]2C)c2cc(N3CCCCC3=O)ccc21,0.446,0.734 (inactive),0.239,-0.108,0.429,1.17,0.0635,0.702,0.285,0.901,2.63,1.16,-0.19,0.745,1.36,0.821,0.225,1.23,0.302,-0.0999 (inactive)
CCOC(=O)C[C@H]1[C@H](OC(=O)c2cc3ccccc3oc2=O)[C@@H](NC(=O)Cc2ccc(OC)cc2)c2cc(OCCCO)ccc2N1C(=O)Cc1ccc(OC)cc1,0.112,0.594 (inactive),0.0522,-0.162,0.709,0.638,-0.0915,0.23,0.441,0.817,-0.279,-0.624,0.122,1.03,0.705,0.453,-0.202,0.983,0.348,0.827 (inactive)
C=C(COC)/C(=C/C[C@@H](OC(=O)c1ccncc1)c1ccccc1OCCO)c1cnc2ccccc2c1,0.57,0.341 (inactive),0.265,-0.0762,0.962,0.562,0.475,1.3,1.38,1.22,1.27,1.17,0.276,0.848,1.47,1.6,1.5,1.56,1.39,-1.17 (inactive)
CC1CC/C=C\[C@H]2OC34C=CCN(C(C)C)C(=O)[C@H]3N(C(C)CO)C(=O)[C@@H]4C2C(=O)O1 (stereo not given in full),0.702,0.439 (inactive),-0.162,-0.115,0.418,-0.406,-0.108,-0.26,-0.337,-0.0657,-0.112,-0.504,-0.205,-1.22,0.305,-0.455,0.501,0.572,0.748,-0.316 (inactive)
C=C(CCCC)/C(=C/C[C@@H](OC(C)=O)c1cccc(OCCO)c1)c1cc(C(=O)OC)ccc1OC,0.119,0.303 (inactive),-0.0131,-0.168,0.561,-0.22,-0.247,0.71,-0.0137,-0.656,0.57,0.0538,0.0738,0.249,0.705,0.0923,1.63,1.08,0.617,-0.132 (inactive)
COC(=O)[C@@]1(Cc2ccc(F)cc2)[C@H]2c3cc(C(=O)N(C)C)n(Cc4ccc(C(F)(F)F)nc4)c3C[C@H]2CN1C(=O)c1ccccc1,0.98,-0.387 (inactive),0.894,-0.0531,0.726,3.26,0.311,1.33,0.214,1.1,1.33,1.27,1.61,1.02,1.05,-0.234,0.453,0.853,0.895,1.57 (inactive)
COCCOC(=O)N1C(=O)[C@@]2(c3ccccc31)[C@H](C(=O)Nc1nc3ccccc3s1)[C@H]1C(=O)O[C@H](c3ccccc3)[C@H](c3ccccc3)N1[C@@H]2c1ccccc1OCCO,0.0171,0.0308 (inactive),0.291,-0.0684,0.526,1.54,1.63,1.3,0.145,1.08,1.55,1.19,-0.0016,0.941,1.17,0.676,-2.3,0.42,1.19,-0.653 (inactive)
O=C1NC(=O)C2C1C=CC(C(O)C(c1ccccc1)c1ccccc1)N2Nc1ccccn1 (stereo not given),0.26,-0.212 (inactive),0.15,0.256,0.809,0.899,0.754,-0.0644,0.691,-0.516,2.42,1.15,0.595,0.987,0.709,1.06,0.669,-0.0403,0.843,-2.04 (inactive)
COc1ccc([Si](C)(C)[C@H]2[C@H](CC(=O)N3CCC[C@H]3CO)O[C@@]3(C(=O)N(C)c4c(Br)cc(C)cc43)[C@@H]2C)cc1,0.824,3.93 (inactive),0.189,0.503,0.81,2.52,0.548,1.3,1.38,1.19,1.15,1.22,1.44,0.74,1.59,1.86,-0.0282,1.43,1.59,0.395 (inactive)
C=CCNC(=O)[C@@H]1[C@H]2C(=O)O[C@H](c3ccccc3)[C@H](c3ccccc3)N2[C@H](c2ccc(O)cc2)[C@@]12C(=O)N(C(=O)OCCOC)c1ccc(C#CCC(C(=O)OC)C(=O)OC)cc12,0.366,0.903 (inactive),0.0813,-0.084,0.271,1.33,0.793,1.3,0.413,0.601,1.06,1.19,0.214,0.271,1.13,0.722,0.556,0.719,0.94,0.367 (inactive)
CCc1cccc(NC(=O)O[C@H]2[C@H](OC(=O)Nc3ccccc3-c3ccccc3)[C@H](OC(=O)Nc3ccccc3-c3ccccc3)[C@@H](OC)O[C@@H]2CO)c1,0.715,0.814 (inactive),0.122,-0.0273,0.728,2.04,0.0611,1.28,0.478,1.12,0.979,1.21,0.775,1.01,1.36,0.598,-1.35,1.21,0.834,1.09 (inactive)
O=C(NCC(F)(F)F)[C@@H]1c2ccccc2C(=O)N(Cc2cc(C(F)(F)F)cc(C(F)(F)F)c2)[C@H]1c1ccc(CO)cc1,0.195,-0.368 (inactive),-0.154,-0.0984,0.207,0.729,0.158,0.178,0.0632,0.209,3.22,0.0165,0.246,-0.0773,0.647,0.295,1.89,-0.26,-0.352,0.839 (inactive)
COc1c(C)cc(-c2cc3c(c(CCc4ccccc4)n2)[Si](C(C)C)(C(C)C)O[C@H]3c2ccccc2)cc1C,-0.0598,0.123 (inactive),-0.0728,-0.14,-0.121,0.463,-0.153,-0.423,-0.2,0.398,-0.439,-0.425,-0.191,-0.543,0.029,-0.278,0.386,0.268,0.183,-0.183 (inactive)
CC(C)C[C@@H]1NC(=O)[C@@H]2C[C@H](C(=O)NCCCCCCNC(=O)CS)[C@H](c3ccc(O)cc3)N2C1=O,-0.025,0.0101 (inactive),0.133,-0.0817,0.706,1.91,0.655,1.28,1.26,0.995,2.1,1.28,0.116,0.913,1.46,1.62,-1.16,1.41,0.907,-0.677 (inactive)
